# Source: PubChem BioAssay (Tox21)
# Where “and” joins values, the source holds several entries; their conditions need not be identical. Identical values can stand only once. Records with an inconclusive call do not appear. A call without a number means that no potency is given here. Some compounds were tested as several samples or in several runs, with calls that do not always agree. Calls of active or inactive are those of the source. Calls come from the whole dose curve; as a rule, active = well fitted curve in the direction sought with a large enough effect in the repeat runs; inconclusive = weak or mixed curves; inactive = no such curve, though single readings can be large; an effect the other way counts as inactive or inconclusive.
# What was measured:
# [1] = target: Cytochrome P450 2C19 (Homo sapiens) (UniProt P33261); assay: Cytochrome P450 Family 2 Subfamily C Member 19 (CYP2C19) small molecule antagonists: luciferase reporter qHTS assay (AID 1671197); note: nearly all actives have a fitted effect of over 65% in size; for activity change, negative = inhibition: series mostly up to about 120 µM
# Chain of Cytochrome P450 2C19 (Homo sapiens) (P33261 whole entry, looked up): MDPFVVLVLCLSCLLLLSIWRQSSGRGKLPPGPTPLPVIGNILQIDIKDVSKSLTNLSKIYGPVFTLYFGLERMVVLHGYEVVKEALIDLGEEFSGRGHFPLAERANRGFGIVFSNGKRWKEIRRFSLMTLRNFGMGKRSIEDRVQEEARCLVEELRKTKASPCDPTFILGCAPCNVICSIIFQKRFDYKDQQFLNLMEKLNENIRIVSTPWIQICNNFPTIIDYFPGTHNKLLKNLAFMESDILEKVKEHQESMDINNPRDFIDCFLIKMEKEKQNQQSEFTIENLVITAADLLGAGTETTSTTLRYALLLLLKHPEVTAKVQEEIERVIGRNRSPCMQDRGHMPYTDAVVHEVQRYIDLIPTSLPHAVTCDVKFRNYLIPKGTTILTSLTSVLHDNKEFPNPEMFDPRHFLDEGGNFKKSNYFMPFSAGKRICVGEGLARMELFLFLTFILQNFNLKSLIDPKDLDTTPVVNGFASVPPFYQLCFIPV
# Procedure, shortened: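 Relative luminescence units recorded 20 min after the detection reagent stopped a 1 h, 37C CYP2C19 reaction on proluciferin substrate, which was started by NADPH regeneration following 10 min room-temperature compound preincubation; ketoconazole positive control.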
# [2] = target: Cytochrome P450 1A2 (Homo sapiens) (UniProt P05177); assay: Cytochrome P450 Family 1 Subfamily A Member 2 (CYP1A2) small molecule antagonists: luciferase reporter qHTS assay (AID 1671199); note: nearly all actives have a fitted effect of over 50% in size; for activity change, negative = inhibition: series mostly up to about 120 µM
# Chain of Cytochrome P450 1A2 (Homo sapiens) (P05177 whole entry, looked up): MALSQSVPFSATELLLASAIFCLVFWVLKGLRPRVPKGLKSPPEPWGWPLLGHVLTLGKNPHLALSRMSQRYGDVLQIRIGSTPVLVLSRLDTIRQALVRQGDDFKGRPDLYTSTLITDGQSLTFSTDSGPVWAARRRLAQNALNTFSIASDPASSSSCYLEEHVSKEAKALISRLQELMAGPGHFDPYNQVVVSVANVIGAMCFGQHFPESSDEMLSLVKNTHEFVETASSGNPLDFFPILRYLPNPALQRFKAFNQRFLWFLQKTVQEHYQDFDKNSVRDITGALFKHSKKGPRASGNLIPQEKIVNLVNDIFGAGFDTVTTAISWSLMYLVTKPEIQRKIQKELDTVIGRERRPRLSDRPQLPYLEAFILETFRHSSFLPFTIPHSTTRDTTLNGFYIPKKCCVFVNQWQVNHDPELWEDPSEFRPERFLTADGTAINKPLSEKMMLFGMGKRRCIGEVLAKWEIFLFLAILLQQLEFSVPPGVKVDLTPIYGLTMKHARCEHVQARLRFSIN
# Procedure, shortened: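 Luminescence readout (relative luminescence units) after luciferin detection reagent, 20 min RT. Preceded by 1 h room-temperature CYP1A2 reaction with NADPH regeneration solution following 10 min compound preincubation with enzyme and proluciferin substrate. Furafylline positive control.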
# [3] = target: Voltage-gated inwardly rectifying potassium channel KCNH2 (Homo sapiens) (UniProt Q12809); assay: Human Ether-a-go-go-Related Gene (hERG) channel small molecule antagonists: fluorescence cell-based qHTS assay (AID 1671200); note: nearly all actives have a fitted effect of over 50% in size;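 for activity change, negative = inhibition: hERG-expressing U2OS cells given a thallium stimulus after FluxOR II dye loading; series mostly up to about 77 µM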
# Chain of Voltage-gated inwardly rectifying potassium channel KCNH2 (Homo sapiens) (Q12809 whole entry, looked up): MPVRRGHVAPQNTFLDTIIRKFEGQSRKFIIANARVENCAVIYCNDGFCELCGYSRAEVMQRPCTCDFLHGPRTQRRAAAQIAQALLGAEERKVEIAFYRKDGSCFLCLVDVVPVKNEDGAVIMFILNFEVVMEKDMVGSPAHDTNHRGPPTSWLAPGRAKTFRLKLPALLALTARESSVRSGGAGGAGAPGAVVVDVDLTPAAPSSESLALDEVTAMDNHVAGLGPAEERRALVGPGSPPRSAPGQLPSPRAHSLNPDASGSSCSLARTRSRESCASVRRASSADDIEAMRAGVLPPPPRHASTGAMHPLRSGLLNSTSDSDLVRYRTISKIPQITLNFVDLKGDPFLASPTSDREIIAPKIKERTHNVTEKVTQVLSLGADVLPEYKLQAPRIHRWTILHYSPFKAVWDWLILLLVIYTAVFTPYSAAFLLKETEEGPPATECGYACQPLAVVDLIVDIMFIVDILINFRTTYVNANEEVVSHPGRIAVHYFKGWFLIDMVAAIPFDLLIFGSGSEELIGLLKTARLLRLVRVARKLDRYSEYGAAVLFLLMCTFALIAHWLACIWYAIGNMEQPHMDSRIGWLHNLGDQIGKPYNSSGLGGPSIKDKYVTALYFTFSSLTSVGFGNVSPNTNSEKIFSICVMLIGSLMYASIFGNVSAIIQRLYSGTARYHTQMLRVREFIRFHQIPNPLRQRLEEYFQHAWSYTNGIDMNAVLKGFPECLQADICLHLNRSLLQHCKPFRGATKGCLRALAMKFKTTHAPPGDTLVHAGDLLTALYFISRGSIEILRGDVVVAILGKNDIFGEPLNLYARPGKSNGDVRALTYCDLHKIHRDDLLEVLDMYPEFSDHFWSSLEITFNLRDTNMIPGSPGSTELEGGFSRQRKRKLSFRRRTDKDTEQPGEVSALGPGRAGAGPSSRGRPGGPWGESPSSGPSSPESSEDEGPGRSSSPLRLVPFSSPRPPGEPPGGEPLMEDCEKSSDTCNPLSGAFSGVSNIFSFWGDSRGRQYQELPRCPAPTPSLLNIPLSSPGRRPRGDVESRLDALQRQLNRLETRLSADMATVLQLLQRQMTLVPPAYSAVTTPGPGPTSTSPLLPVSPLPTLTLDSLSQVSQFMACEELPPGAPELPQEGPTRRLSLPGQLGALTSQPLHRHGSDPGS
# Procedure, shortened: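 Kinetic two-minute fluorescence traces, sampled at 1 s, were collected following thallium stimulus of U2OS cells (1000 per well) that had been cultured overnight at 37 C and loaded with FluxOR II.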
# [4] = target: Cytochrome P450 2C9 (Homo sapiens) (UniProt P11712); assay: Cytochrome P450 Family 2 Subfamily C Member 9 (CYP2C9) small molecule antagonists: luciferase reporter qHTS assay (AID 1671198); note: nearly all actives have a fitted effect of over 50% in size; for activity change, negative = inhibition: series mostly up to about 120 µM
# Chain of Cytochrome P450 2C9 (Homo sapiens) (P11712 whole entry, looked up): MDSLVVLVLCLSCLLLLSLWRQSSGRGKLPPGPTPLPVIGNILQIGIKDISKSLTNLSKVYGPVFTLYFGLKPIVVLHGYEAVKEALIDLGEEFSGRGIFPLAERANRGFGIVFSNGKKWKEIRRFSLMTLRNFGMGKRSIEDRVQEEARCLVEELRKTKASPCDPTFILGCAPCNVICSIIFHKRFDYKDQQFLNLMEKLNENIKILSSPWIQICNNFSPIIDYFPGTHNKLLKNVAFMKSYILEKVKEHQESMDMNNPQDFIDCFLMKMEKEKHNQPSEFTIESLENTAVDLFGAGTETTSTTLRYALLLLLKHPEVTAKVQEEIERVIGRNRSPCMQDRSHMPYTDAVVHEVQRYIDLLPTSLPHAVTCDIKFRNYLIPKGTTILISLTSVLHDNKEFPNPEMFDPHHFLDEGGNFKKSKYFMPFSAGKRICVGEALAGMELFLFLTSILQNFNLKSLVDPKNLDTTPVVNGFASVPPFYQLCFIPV
# Procedure, shortened: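 CYP2C9 activity was measured with a P450-Glo proluciferin substrate. Enzyme–substrate mix was held with compound for 10 min at room temperature, then NADPH regeneration solution was added for 1 h at 37C. Luciferin product was read as luminescence.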
# [5] = target: Cytochrome P450 3A4 (Homo sapiens) (UniProt P08684); assay: Cytochrome P450 Family 3 Subfamily A Member 4 (CYP3A4) small molecule antagonists: luciferase reporter qHTS assay (AID 1671201); note: nearly all actives have a fitted effect of over 50% in size; for activity change, negative = inhibition: series mostly up to about 120 µM
# Chain of Cytochrome P450 3A4 (Homo sapiens) (P08684 whole entry, looked up): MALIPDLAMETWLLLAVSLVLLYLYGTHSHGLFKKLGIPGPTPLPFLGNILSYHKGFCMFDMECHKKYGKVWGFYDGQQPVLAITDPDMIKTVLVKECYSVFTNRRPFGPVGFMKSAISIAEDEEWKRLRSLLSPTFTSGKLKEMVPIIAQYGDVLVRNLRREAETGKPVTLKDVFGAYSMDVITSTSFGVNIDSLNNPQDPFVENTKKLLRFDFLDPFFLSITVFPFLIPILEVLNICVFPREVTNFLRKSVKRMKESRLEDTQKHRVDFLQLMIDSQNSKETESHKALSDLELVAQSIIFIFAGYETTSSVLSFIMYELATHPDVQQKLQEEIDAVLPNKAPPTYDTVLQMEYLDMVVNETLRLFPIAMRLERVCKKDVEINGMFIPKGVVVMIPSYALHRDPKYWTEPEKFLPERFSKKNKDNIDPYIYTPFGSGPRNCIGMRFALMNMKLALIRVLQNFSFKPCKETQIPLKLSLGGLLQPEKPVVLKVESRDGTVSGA
# Procedure, shortened: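 Proluciferin-to-luciferin conversion by CYP3A4, NADPH-regenerated, 1 h RT; luminescence read as RLU. Ketoconazole as control.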
# Potency is the fitted concentration of half-maximal effect.
smiles,measurement,setting,value
CC[N+](CC)(CC(=O)Nc1c(C)cccc1C)Cc1ccccc1,Potency,[1],39.9 µM (active) and inactive
same,Potency,[2],inactive
same,Potency,[3],24.5 µM (active) and inactive
CC(=O)OC[C@H]1O[C@@](COC(C)=O)(O[C@H]2O[C@H](COC(C)=O)[C@@H](OC(C)=O)[C@H](OC(C)=O)[C@H]2OC(C)=O)[C@@H](OC(C)=O)[C@@H]1OC(C)=O,Potency,[1],inactive
same,Potency,[2],inactive
same,Potency,[3],inactive
O=C(O)Cc1c[nH]c2ccccc12,Potency,[1],17.8 µM (active) and inactive
same,Potency,[4],31.7 µM (active) and inactive
same,Potency,[2],inactive
same,Potency,[3],inactive
same,Potency,[5],inactive
Cc1ccc([N+](=O)[O-])cc1N,Potency,[1],35.5 µM (active) and 44.8 µM (active)
same,Potency,[2],11.2 µM (active) and 8.94 µM (active)
same,Potency,[3],inactive
O=C1CCCCCCCCCCC1,Potency,[1],inactive
same,Potency,[4],inactive
same,Potency,[2],inactive
same,Potency,[3],inactive
same,Potency,[5],inactive
CO[Si](CCCNCCN)(OC)OC,Potency,[1],inactive
same,Potency,[4],inactive
same,Potency,[3],inactive
same,Potency,[5],inactive
CC(COCC(C)OC(=O)c1ccccc1)OC(=O)c1ccccc1 (stereo unspecified),Potency,[1],19.9 µM (active) and 11.2 µM (active)
same,Potency,[4],6.28 µM (active) and 5.64 µM (active)
same,Potency,[2],9.95 µM (active) and 6.33 µM (active)
same,Potency,[5],inactive
c1cnc2c(c1)ccc1cccnc12,Potency,[1],10.1 µM (active) and 8.94 µM (active) and 10 µM (active)
same,Potency,[2],10.1 µM (active) and 14.2 µM (active) and 11.2 µM (active)
same,Potency,[3],inactive
same,Potency,[5],inactive
CC(C)=CCC/C(C)=C/C=O,Potency,[1],inactive
same,Potency,[2],inactive
same,Potency,[3],inactive
same,Potency,[5],inactive and 35.6 µM (active)
CC(C)(C)NC[C@H](O)COc1nsnc1N1CCOCC1,Potency,[1],inactive
same,Potency,[3],inactive
NC(=O)NC(N)=O,Potency,[1],inactive
same,Potency,[2],inactive
same,Potency,[3],inactive
same,Potency,[5],inactive
O=C1OC(=O)c2c(Cl)c(Cl)c(Cl)c(Cl)c21,Potency,[4],inactive
same,Potency,[2],inactive
same,Potency,[3],inactive
same,Potency,[5],inactive
CCOC(=O)CC(=O)OCC,Potency,[1],inactive
same,Potency,[2],inactive
same,Potency,[3],inactive
same,Potency,[5],inactive
Cc1ccc(C(C)C)cc1,Potency,[1],inactive
same,Potency,[2],inactive
same,Potency,[3],inactive
same,Potency,[5],inactive
CCc1cccc(O)c1,Potency,[1],40.8 µM (active)
same,Potency,[3],inactive
same,Potency,[5],inactive
N[C@@H](Cc1cc(I)c(Oc2ccc(O)c(I)c2)c(I)c1)C(=O)O,Potency,[1],inactive and 74 µM (active)
same,Potency,[3],inactive
CCN(CC)CCNC(=O)c1ccc(N)cc1,Potency,[3],inactive
CC(=O)CC(=O)N(C)C,Potency,[1],inactive
same,Potency,[2],inactive
same,Potency,[3],inactive
same,Potency,[5],inactive
C=C(CC(=O)O)C(=O)O,Potency,[3],inactive
O=C1C(N(CO)C(=O)NCO)N(CO)C(=O)N1CO (stereo unspecified),Potency,[1],inactive
same,Potency,[2],inactive
same,Potency,[3],inactive
same,Potency,[5],inactive
O=[N+]([O-])c1cc(C(F)(F)F)ccc1Cl,Potency,[1],inactive
same,Potency,[2],inactive
same,Potency,[3],inactive
same,Potency,[5],inactive
CC(=O)c1nccs1,Potency,[1],26.1 µM (active) and inactive
same,Potency,[3],inactive
same,Potency,[5],inactive
Cc1cc(CC(=O)O)n(C)c1C(=O)c1ccc(Cl)cc1,Potency,[4],inactive
same,Potency,[2],inactive
same,Potency,[3],inactive
same,Potency,[5],inactive
NCCNCCNCCN,Potency,[3],inactive
OCCOCCOCCOCCOCCO,Potency,[3],inactive
COc1c(Cl)ccc(Cl)c1C(=O)O,Potency,[1],inactive
same,Potency,[2],inactive
same,Potency,[3],inactive
same,Potency,[5],inactive
CCOC(=O)c1ccc(O)cc1,Potency,[3],inactive
CC(=O)Nc1ccc(CC(=O)O)cc1,Potency,[1],inactive
same,Potency,[2],inactive
same,Potency,[3],inactive
same,Potency,[5],inactive
CCCCCCC(=O)O,Potency,[1],inactive
same,Potency,[2],inactive
same,Potency,[3],inactive
same,Potency,[5],inactive
Cc1ccncc1,Potency,[1],inactive
same,Potency,[2],inactive
same,Potency,[3],inactive
same,Potency,[5],inactive
CC(CN1c2ccccc2Sc2ccccc21)N(C)C (stereo unspecified),Potency,[1],8.05 µM (active) and 10 µM (active) and 7.76 µM (active)
same,Potency,[3],22.1 µM (active) and 21.9 µM (active) and 21.3 µM (active)
same,Potency,[5],inactive
NC1CCCCC1N (stereo unspecified),Potency,[3],inactive
CCCCCNCCCCC,Potency,[1],inactive
same,Potency,[2],inactive
same,Potency,[3],inactive
same,Potency,[5],inactive
C=C1C[C@]23C[C@@]1(O)CC[C@H]2[C@@]12C=C[C@H](O)[C@@](C)(C(=O)O1)[C@H]2[C@@H]3C(=O)O,Potency,[3],inactive
Cc1ncc(CO)c(CO)c1O,Potency,[1],inactive
same,Potency,[2],inactive
same,Potency,[3],inactive
same,Potency,[5],inactive
Brc1ccc(Oc2ccc(Br)cc2)cc1,Potency,[1],12.6 µM (active) and 5.03 µM (active)
same,Potency,[2],22.5 µM (active) and 20 µM (active)
same,Potency,[5],inactive
C=CC(=O)NCOCCCC,Potency,[1],46.2 µM (active)
same,Potency,[2],inactive
same,Potency,[3],inactive
same,Potency,[5],inactive
CC(C)(CO)CO,Potency,[1],inactive
same,Potency,[3],inactive
same,Potency,[5],inactive
CS(=O)(=O)c1ccc(Cl)cc1,Potency,[1],inactive
same,Potency,[2],inactive
same,Potency,[3],inactive
same,Potency,[5],inactive
CC(C)c1ccc(C(C)C)cc1,Potency,[1],inactive
same,Potency,[3],inactive
same,Potency,[5],inactive
Clc1cccc(Cl)c1NC1=NCCN1,Potency,[3],inactive
OC[C@H]1O[C@@H](Oc2ccc(O)cc2)[C@H](O)[C@@H](O)[C@@H]1O,Potency,[1],inactive
same,Potency,[2],inactive
same,Potency,[3],inactive
same,Potency,[5],inactive
O=c1c(O)c(-c2ccc(O)c(O)c2)oc2cc(O)cc(O)c12,Potency,[1],inactive
same,Potency,[3],inactive
CCCCCCCCCCCC(=O)N(C)CC(=O)O,"activity change, negative = inhibition",[1],17.6% [at 10.5 µM] (inactive)
same,Potency,[2],inactive
same,Potency,[3],inactive
same,Potency,[5],inactive
CCc1cccc(CC)c1N,Potency,[1],inactive and 79.6 µM (active)
same,Potency,[2],22.6 µM (active) and 5.64 µM (active)
same,Potency,[3],inactive
same,Potency,[5],inactive
COCN(COC)c1nc(N(COC)COC)nc(N(COC)COC)n1,Potency,[2],inactive
same,Potency,[3],inactive
same,Potency,[5],inactive
